Records with an inconclusive call do not appear. Calls of active or inactive are those of the source. How the source made its calls: active means hit-call score of the fitted dose curve at least 0.9, where 1 is the maximum; inconclusive means response in the unintended direction; inactive means score below 0.9.
What was measured:
[1] = target: Cellular tumor antigen p53 (Homo sapiens) (UniProt P04637); test: TOX21_p53_BLA_p2_ratio: Tox21 HCT-116 p53 Agonism Beta-lactamase Assay, Ratio, Phase 2 (AID 2283592)
Cellular tumor antigen p53 (Homo sapiens), sequence (P04637 whole entry, looked up): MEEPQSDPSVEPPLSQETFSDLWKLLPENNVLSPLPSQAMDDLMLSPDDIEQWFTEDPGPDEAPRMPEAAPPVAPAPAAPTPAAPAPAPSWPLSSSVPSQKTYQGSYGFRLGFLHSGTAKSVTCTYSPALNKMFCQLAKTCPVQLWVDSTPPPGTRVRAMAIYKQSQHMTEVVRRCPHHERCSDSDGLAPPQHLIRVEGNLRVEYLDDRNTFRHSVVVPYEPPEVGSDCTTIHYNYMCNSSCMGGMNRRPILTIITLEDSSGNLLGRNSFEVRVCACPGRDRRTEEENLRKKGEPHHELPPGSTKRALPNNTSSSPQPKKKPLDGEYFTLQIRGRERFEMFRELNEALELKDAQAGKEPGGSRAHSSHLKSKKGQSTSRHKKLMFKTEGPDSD
Procedure, shortened: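 Cleaved-to-uncleaved substrate ratio (460 vs 530 nm) measured in HCT116 cells with an inducible beta-lactamase reporter linked to p53 activity. Compounds incubated 16 h at 37C before 2 h room-temperature CCF4-AM loading.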

[2] = TOX21_p53_BLA_p3_viability: Viability Assessment in the Tox21 HCT-116 p53 Agonism Beta-lactamase Assay, Phase 3 (AID 2283593);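 further: cells exposed to compound for 16 h before reading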
Procedure, shortened: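 HCT-116 cells (4000/well) rested 5 h at 37C, then got DMSO compounds by pin tool (217-fold dilution) for 16 h at 37C, 5% CO2. After the bla read, CellTiter-Glo was added and luminescence read at 30 min, room temperature.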

[3] = target: Cellular tumor antigen p53 (Homo sapiens) (UniProt P04637); test: TOX21_p53_BLA_p3_ratio: Tox21 HCT-116 p53 Agonism Beta-lactamase Assay, Ratio, Phase 3 (AID 2283596)
Procedure, shortened: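 Cells were seeded at 4000/well, rested 5 h at 37C, then dosed with DMSO compound solutions (217-fold dilution) for 16 h. CCF4-AM substrate was loaded for 2 h at room temperature, and the 460/530 nm emission ratio was fitted for gain of signal versus DMSO.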

[4] = TOX21_p53_BLA_p4_viability: Viability Assessment in the Tox21 HCT-116 p53 Agonism Beta-lactamase Assay, Phase 4 (AID 2283597);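 further: hits lower the luminescence signal meaning cytotoxicity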
Procedure, shortened: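 Viability is taken as cellular ATP: after 16 h compound exposure of HCT116 cells and a 2 h room-temperature CCF4-AM substrate step, CellTiter-Glo reagent is added and luminescence is measured 30 min later.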

[5] = target: Cellular tumor antigen p53 (Homo sapiens) (UniProt P04637); test: TOX21_p53_BLA_p5_ratio: Tox21 HCT-116 p53 Agonism Beta-lactamase Assay, Ratio, Phase 5 (AID 2283599)
Procedure, shortened: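 HCT-116 cells carrying a p53-inducible beta-lactamase reporter were seeded at 4000 cells/well and dosed after 5 h with compound in DMSO (217-fold dilution). After 16 h at 37C, CCF4-AM substrate was added for 2 h, and the 460/530 nm emission ratio was scored as gain-of-signal versus DMSO.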

[6] = target: Cellular tumor antigen p53 (Homo sapiens) (UniProt P04637); test: TOX21_p53_BLA_p4_ratio: Tox21 HCT-116 p53 Agonism Beta-lactamase Assay, Ratio, Phase 4 (AID 2283601)
Procedure, shortened: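 HCT116 cells carrying an inducible beta-lactamase reporter were plated at 4000 cells/well, rested 5 h, then exposed to compounds in DMSO (217-fold dilution) for 16 h at 37C. CCF4-AM substrate was loaded 2 h at room temperature; 460/530 nm emission ratio scored gain-of-signal versus DMSO.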

[7] = TOX21_p53_BLA_p5_viability: Viability Assessment in the Tox21 HCT-116 p53 Agonism Beta-lactamase Assay, Phase 5 (AID 2283600)
Procedure, shortened: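 Viability is taken from cellular ATP content, measured by luciferase luminescence in the same wells after the beta-lactamase ratio read. Cells are seeded at 4000 per well and exposed to DMSO-dissolved compounds, diluted 217-fold, for 16 h.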

Measured: outcome

COc1ccccc1C=CC=O
not listed: [7]
inactive: all other assays above

O=C(O)c1c2ccccc2cc2ccccc12
not listed: [5]
inactive: all other assays above

COc1ccc(C=CC(=O)OCCC(C)C)cc1
not listed: [5] | [6]
inactive: all other assays above

Reference: PubChem BioAssay (EPA / NIEHS)
